Screening data deposited in PubChem BioAssay by The Scripps Research Institute Molecular Screening Center.
Only some compounds are listed: those with a hit (about 2.4% of all), similar ones and a draw of the others.
ULK1 primary: ULK1 kinase inhibitors, primary screen, biochemical, AlphaScreen; AlphaScreen Atg13 phosphorylation by ULK1, luminescence; 30,000 compounds, 1.9% hits; AID 1259251, 2017; inhibition, % at 5.96 µM; Serine/threonine-protein kinase ULK1 (Homo sapiens), O75385; in the data active = inhibition above about 43%;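 also: 0% = median of compound wells and 100% = no enzyme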
ASK1 inh: ASK1 kinase inhibitors, primary screen, biochemical, AlphaScreen; Mitogen-activated protein kinase kinase kinase 5 (Homo sapiens), Q99683; AlphaScreen MKK6 phosphorylation by ASK1, luminescence; inhibition, % at 7.44 µM; 22,000 compounds, 0.99% hits; in the data active = inhibition above about 35%;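 also: 0% = median of compound wells and 100% = no enzyme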
Numbers without * were called inactive; · = no result given.

SMILES	ULK1 primary	ASK1 inh
CC(C)n1cnc2c(Nc3ccc(N4CCOCC4)cc3)nc(Nc3cccc(N(C)C)c3)nc21	20.1	35.1
COc1cc(OC)nc(Oc2ccccc2C(=O)NCC(=O)OC(C)(C)C)n1	7.9	·
CCN(CC)C(=O)C1CCCN(c2ccc(-n3cc(CC(=O)NCc4cccc(C(F)(F)F)c4)c4ccccc43)nn2)C1 (stereo not drawn)	12.0	-4.5
CC(=O)Nc1ccc(Nc2cc(Nc3ccncn3)nc(N)n2)cc1	4.8	4.2
Cc1cnc(Nc2cccc(N(C)C)c2)nc1NC1CC1	45.8*	8.0
CC(=O)Nc1ccc(NC(=O)c2ccnc(-c3ccc(C(=O)NC4CC4)cc3)c2)cc1	44.2*	7.2
O=C1CCCN1CCCNc1ncnc2nc(Nc3ccc(N4CCOCC4)cc3)[nH]c12	6.7	-4.3
c1ccc(OCCNc2nc(Nc3ccc4ncccc4c3)nc3nc[nH]c23)cc1	27.6	10.3
COc1ccc(CCNc2nc(Nc3ccccc3)nc3c2ncn3C2CCCCC2)cc1	6.0	25.4
OCCNc1nc(Nc2ccc3ncccc3c2)nc2c1ncn2Cc1ccc(C(F)(F)F)cc1	6.6	-2.5
N#C/C(=C\c1ccc(OCC(=O)Nc2ccccc2)cc1)C(=O)NCc1cccnc1	-8.1	·
CC(C)N(CCNC(=O)C1CCN(c2ccc(N3CCCC3CO)nn2)CC1)C(C)C (stereo not drawn)	55.6*	2.2
COc1cc(Nc2cc(Nc3cnccn3)ncn2)cc(OC)c1OC	7.7	10.7
O=C(NCc1ccccc1)c1cccc(Nc2nccc3ccccc23)c1	-9.6	-16.1
CC(C)n1cnc2c(NCc3ccccc3)nc(-c3ccc(N4CCN(C)CC4)cc3)nc21	0.5	13.7
NC(C(=O)N1CCN(c2ccc3[nH]ncc3c2)CC1)c1ccc(F)cc1 (stereo not drawn)	6.7	1.9
COc1cc(NC(C)CCCN)c2ncccc2c1 (stereo not drawn)	64.3*	·
COc1cc(Nc2cc(Nc3ccccc3)ncn2)cc(OC)c1OC	-2.0	8.3
CO/N=C(\C(=O)O)c1csc(NC(=O)CCl)n1	16.6	·
c1ccc(CN2CCC(Nc3nccc(NCc4cccnc4)n3)CC2)cc1	-4.5	-8.9
FC(F)(F)c1ccc(Cn2cnc3c(NCCOc4ccccc4)nc(Nc4ccc5ncccc5c4)nc32)cc1	-4.2	20.2
O=C1CCCN1CCCNc1nc(Nc2ccc(N3CCOCC3)cc2)nc2nc[nH]c12	53.8*	3.3
CC(=O)Nc1ccc(NC(=O)c2csc(Nc3ccncn3)n2)cc1	22.1	-2.0
O=C(OCC1(COC(=O)c2cccnc2)CCCC(COC(=O)c2cccnc2)(COC(=O)c2cccnc2)C1O)c1cccnc1	45.3*	·
COc1ccc(CCNc2cc(C)nc(N3CCN(Cc4ccc5c(c4)OCO5)CC3)n2)cc1	-26.6	15.2
SMILES	ULK1 primary	ASK1 inh
COc1ccc(-c2nc(C)cc(Nc3ccccc3)n2)cc1	-19.1	-5.8
c1cnc2ccc(Nc3nc(NC4CC4)c4[nH]cnc4n3)cc2c1	64.2*	-38.7
NC(=O)c1ccccc1Nc1nc(Nc2ccc(N3CCOCC3)c(F)c2)ncc1Cl	72.3*	-65.2
c1cc(-c2cncc(N3CCOCC3)c2)nc(Nc2ccc(-c3cnco3)cc2)n1	10.4	9.0
COc1cc(Nc2cc(Nc3ccncn3)ncn2)cc(OC)c1OC	43.2*	1.4
CNC(=O)c1ccccc1Nc1cc(Nc2ccc(-c3cncnc3)cc2OC)ncc1C(F)(F)F	86.2*	-8.3
COc1ccc2c3c(c(=O)oc2c1)CN(C(=O)C(C)(C)C)CC3	-3.9	·
O=C(NCc1ccccc1)C1C2C=CC(C2)C1C(=O)NCc1ccccc1 (stereo not drawn)	-5.0	·
CN(C)c1cccc(Nc2nc(NC3CC3)c3ncn(CCN4CCCC4=O)c3n2)c1	18.1	-4.1
Cc1cccc(COC(=O)Nc2ccc(-c3cn[nH]c3)cc2OCCCO)c1	-80.7	-9.0
c1cc(Nc2ccc(N3CCOCC3)cc2)nc(-c2ccc(N3CCOCC3)nc2)n1	60.1*	7.7
Cc1cc(NCc2ccccc2)nc(Nc2ccc(N3CCOCC3)cc2)n1	10.9	24.4
O=C(O)c1ccc(OCCN2CCCCC2)cc1	-7.2	·
COc1cccc(CN(CCN)C(=O)Nc2ccc(-c3cn[nH]c3)cc2OCCCO)c1	78.2*	19.6
Fc1cc(-c2ccnc(Nc3ccc(-n4cnc(N5CCOCC5)n4)cc3)n2)cc(N2CCOCC2)c1	5.3	23.9
O=C(Cc1ccccc1)Nc1cc(-c2ccnc(Nc3ccc(N4CCOCC4)cc3)c2)nn1CCc1ccccc1	-13.8	17.7
CN(C)c1ccc(/C=N/N=C(\N)SC2CC(=O)N(c3ccc(C(=O)O)cc3)C2=O)cc1 (stereo not drawn)	-9.7	·
O=C(NCCN1CCOCC1)c1cccc(-n2ncc3cc(Nc4ccccc4F)ccc32)c1	-31.1	-9.4
CCC(=O)NNc1ccc(C#N)cc1[N+](=O)[O-]	10.8	·
COc1ccnc(Nc2ccc(S(N)(=O)=O)cc2)n1	16.0	4.2
COc1cc2nc(-c3cccc(N)c3)nc(N)c2cc1OC	-8.7	-15.0
c1cc(OCCN2CCCCC2)cc(-c2n[nH]c3ccc(-c4ncn[nH]4)cc23)c1	44.9*	-12.2
O=C1CCCN1CCCNc1nc(N2CCC(N3CCOCC3)CC2)nc2c1ncn2-c1ccccc1	10.4	9.8
COc1cccc(CN(CCCN(C)C)C(=O)Nc2ccc(-c3cn[nH]c3)cc2OC)c1	-9.7	-8.0
CC(=O)Nc1ccc(NC(=O)c2cnc(NCCCN3CCCC3=O)s2)cc1	24.3	10.8
SMILES	ULK1 primary	ASK1 inh
Cc1cnc(-c2ccc(C(N)=O)cc2)nc1NC1CCN(Cc2ccccc2)CC1	-4.4	6.5
C=CCn1c(=O)c2c(OCC)ccnc2n(C)c1=O	7.8	·
NC(C(=O)N1CCCC(Nc2ccc3[nH]ncc3c2)C1)c1ccc(Br)cc1 (stereo not drawn)	26.2	-10.4
c1ccc(Nc2cc(Nc3ccncn3)ncn2)cc1	46.1*	-12.9
CCCNC(=O)c1ccc2nc(-c3ccc4[nH]ccc4c3)sc2c1	10.5	7.6
N#C/C(=C\c1cccc([N+](=O)[O-])c1)C(=O)Nc1ccc([N+](=O)[O-])cc1Br	45.0*	·
CC(C)(O)c1ccccc1CC[C@@H](SCC1(CC(=O)O)CC1)c1cccc(/C=C/c2ccc3ccc(Cl)cc3n2)c1	43.0*	·
O=C(Nc1cnn(-c2cccc(CNc3ccc(N4CCOCC4)cc3)c2)c1)Nc1ccccc1Cl	49.4*	24.6
CCOC(=O)C(N)Cc1ccc(O)c(O)c1 (stereo not drawn)	66.3*	·
CCN1CCN(c2cc(C#N)cc(-c3ccnc(Nc4ccc(N5CCOCC5)cc4)n3)c2)CC1	52.9*	-31.6
Cc1cccc(Nc2ccc3c(cnn3-c3cccc(C(=O)NCCN4CCN(C)CC4)c3)c2)c1Cl	-32.5	24.0
Oc1ccc(Cl)c2cccnc12	11.4	·
c1ccc(-n2cnc3c(NCc4nc5ccccc5[nH]4)nc(Nc4cccnc4)nc32)cc1	11.3	2.5
CCN(CC)C(=O)C1CCCN(c2ncc(C(=O)Nc3ccc(N4CCOCC4)cc3)s2)C1 (stereo not drawn)	48.5*	-14.6
CC(C)n1cnc2c(Nc3ccc(N4CCOCC4)cc3)nc(Nc3cccnc3)nc21	48.9*	-6.7
O=C(Nc1ccc2[nH]ncc2c1)C(O)c1ccc(Cl)cc1 (stereo not drawn)	9.3	-14.5
Cc1ccc(NC(=O)Cn2nnc(-c3ccccc3NC(=O)c3cnc(C)cn3)n2)cc1	-1.0	·
O=C1CCc2cc(S(=O)(=O)N3CCCNCC3)ccc2N1	-7.8	-23.1
COc1cc(Nc2nc(-c3ccc(N4CCOCC4)nc3)nc3nc[nH]c23)cc(OC)c1OC	-9.3	7.5
Fc1ccccc1CSc1nnc2n1CCN2c1ccccc1	-2.1	·
COc1ccc2c3c(c(=O)oc2c1)CN(C(=O)c1c(F)cccc1F)CC3	7.9	·
Cc1cc(NC2CC2)nc(Nc2ccc(N3CCOCC3)cc2)n1	5.2	7.5
CC(=O)Nc1ccc(Nc2cc(Nc3ccncc3)ncn2)cc1	79.3*	-1.8
CCNc1nc(Nc2ccccc2)c2ncn(C(C)C)c2n1	56.5*	15.1
